Values joined by “and” are separate entries in the source; they are usually repeats but may differ in a detail not shown here. Identical values can stand only once. Results filed as inconclusive are left out. Active and inactive are the calls of the source. Unless noted, the call rests on the fitted dose curve.
Assays:
[1] = Nuclear factor erythroid 2-related factor 2/antioxidant responsive element (Nrf2/ARE) small molecule agonists: luciferase reporter gene qHTS assay in human keratinocytes (AID 1919969); further: nearly all actives have a fitted effect of over 35% in size; further: potency means the concentration at half of the fitted maximal effect
[2] = target: Gonadotropin-releasing hormone receptor (Homo sapiens) (UniProt P30968); test: Human gonadotropin-releasing hormone receptor (GnRHR) small molecule agonists, calcium flux assay in GnRHR-HEK293 cells (AID 1920063); further: nearly all actives have a fitted effect of over 35% in size; further: potency means the concentration at half of the fitted maximal effect
Sequence of Gonadotropin-releasing hormone receptor (Homo sapiens) (P30968 whole entry, looked up): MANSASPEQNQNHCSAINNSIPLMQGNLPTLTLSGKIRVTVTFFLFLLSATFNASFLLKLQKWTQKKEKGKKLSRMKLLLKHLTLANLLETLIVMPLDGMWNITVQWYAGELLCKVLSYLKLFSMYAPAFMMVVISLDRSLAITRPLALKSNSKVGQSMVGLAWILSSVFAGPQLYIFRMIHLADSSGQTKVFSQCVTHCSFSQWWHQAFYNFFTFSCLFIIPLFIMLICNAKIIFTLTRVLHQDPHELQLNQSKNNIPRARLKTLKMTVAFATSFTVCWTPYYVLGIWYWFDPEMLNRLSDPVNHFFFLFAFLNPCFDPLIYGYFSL
How it was run: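 Calcium-dye fluorescence, Ex/Em=480/540, recorded every 1 sec over 3 min after compound addition to GnRHR-HEK293 cells. Cells had been seeded 18 hours earlier and dye-loaded for 1 hour at 37 C. Fifteen concentrations, triplicates.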

[3] = target: KiSS-1 receptor (Homo sapiens) (UniProt Q969F8); test: Human kisspeptin (KISS1R) small molecule agonists, calcium flux assay in KISS1R-HEK293 cells (AID 1920064; active means well fitted activation curve with a large enough effect in the repeat runs; further: potency means the concentration at half of the fitted maximal effect)
Sequence of KiSS-1 receptor (Homo sapiens) (Q969F8 whole entry, looked up): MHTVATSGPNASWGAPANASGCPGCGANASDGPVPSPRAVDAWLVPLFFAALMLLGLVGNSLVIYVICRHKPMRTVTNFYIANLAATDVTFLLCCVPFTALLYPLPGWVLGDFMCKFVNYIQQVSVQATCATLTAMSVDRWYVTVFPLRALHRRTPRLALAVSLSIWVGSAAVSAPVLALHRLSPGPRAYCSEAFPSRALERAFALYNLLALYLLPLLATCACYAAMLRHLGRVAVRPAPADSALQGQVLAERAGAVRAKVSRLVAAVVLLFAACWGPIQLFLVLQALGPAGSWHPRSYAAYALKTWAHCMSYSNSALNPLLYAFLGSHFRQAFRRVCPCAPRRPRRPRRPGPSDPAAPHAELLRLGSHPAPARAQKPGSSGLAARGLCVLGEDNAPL
How it was run: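 Calcium flux read-out: kinetic fluorescence at Ex/Em=480/540, 1 s intervals over 3 min, after pin-tool compound addition to dye-loaded KISS1R-HEK293 cells. Fifteen concentrations, triplicates.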

[4] = G protein-coupled receptor (GPCR) small molecule agonists, calcium flux assay: HEK293 wild type cell line counter screen (AID 1920065); further: potency means the concentration at half of the fitted maximal effect
How it was run: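 Agonist mode; 18 h seeding at 37 C, 1 h dye load at 37 C; compounds pinned from DMSO, ATP as positive control; kinetic fluorescence 480/540 nm, 3 min, 1 s reads; 15 concentrations, triplicate.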

[5] = p53 small molecule agonists, cell-based qHTS assay with human liver microsomes (AID 1963577)
How it was run: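 p53RE-bla reporter cells were pre-incubated 5 h at 37 C, then treated with compounds plus human liver microsomes (0.5 mg/mL final) and NADPH (0.5 mg/mL final) for 16 h at 37 C. Beta-lactamase activity was read by LiveBLAzer fluorescence after 2 h at room temperature.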

[6] = p53 small molecule agonists, cell-based qHTS assay with rat liver microsomes (AID 1963578)
How it was run: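 p53RE-bla cells were exposed to compounds together with rat liver microsomes (0.5 mg/mL final) and NADPH (0.5 mg/mL final) for 16 h at 37 C, then read by LiveBLAzer beta-lactamase fluorescence after 2 h at room temperature.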

[7] = p53 small molecule agonists, cell-based qHTS assay with human liver microsomes: qHTS cell viability counter screen (AID 1963579); further: nearly all actives have a fitted effect of over 45% in size; further: potency means the concentration at half of the fitted maximal effect
How it was run: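 p53RE-bla cells (4,000/well) were pre-incubated 5 h at 37 C, then given compounds in DMSO plus human liver microsomes (0.5 mg/mL final) and NADPH (0.5 mg/mL final) for 16 h at 37 C. Viability was read by CellTiter-Glo luminescence.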

[8] = target: 5-hydroxytryptamine receptor 2A (Homo sapiens) (UniProt P28223); test: 5-hydroxytryptamine receptor 2A (HTR2A) small molecule agonists, cell-based qHTS assay (AID 1963587); further: nearly all actives have a fitted effect of over 30% in size; further: potency means the concentration at half of the fitted maximal effect
Sequence of 5-hydroxytryptamine receptor 2A (Homo sapiens) (P28223 whole entry, looked up): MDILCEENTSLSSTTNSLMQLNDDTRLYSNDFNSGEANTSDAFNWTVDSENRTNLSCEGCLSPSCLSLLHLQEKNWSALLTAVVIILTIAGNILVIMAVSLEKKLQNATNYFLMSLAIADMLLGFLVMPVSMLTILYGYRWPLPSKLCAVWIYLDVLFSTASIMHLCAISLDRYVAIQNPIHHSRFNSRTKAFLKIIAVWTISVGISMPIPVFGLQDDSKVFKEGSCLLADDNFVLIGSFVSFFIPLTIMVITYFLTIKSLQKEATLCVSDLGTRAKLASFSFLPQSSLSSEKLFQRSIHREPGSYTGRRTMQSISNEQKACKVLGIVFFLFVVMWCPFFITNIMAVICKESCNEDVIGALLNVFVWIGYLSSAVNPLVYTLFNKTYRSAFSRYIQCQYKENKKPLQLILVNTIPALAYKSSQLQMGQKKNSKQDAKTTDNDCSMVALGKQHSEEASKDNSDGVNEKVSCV
How it was run: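 CHO cells stably expressing human HTR2A, plated 18 h, loaded with calcium dye 1 h at 37 C. Agonist mode: compounds added and intracellular calcium fluorescence recorded kinetically for 2 min at 1 sec intervals.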

[9] = target: Muscarinic acetylcholine receptor M1 (Homo sapiens) (UniProt P11229); test: Cholinergic receptor muscarinic 1 (CHRM1) small molecule antagonists, cell-based qHTS assay (AID 1963588); further: nearly all actives have a fitted effect of over 40% in size; further: potency means the concentration at half of the fitted maximal effect
Sequence of Muscarinic acetylcholine receptor M1 (Homo sapiens) (P11229 whole entry, looked up): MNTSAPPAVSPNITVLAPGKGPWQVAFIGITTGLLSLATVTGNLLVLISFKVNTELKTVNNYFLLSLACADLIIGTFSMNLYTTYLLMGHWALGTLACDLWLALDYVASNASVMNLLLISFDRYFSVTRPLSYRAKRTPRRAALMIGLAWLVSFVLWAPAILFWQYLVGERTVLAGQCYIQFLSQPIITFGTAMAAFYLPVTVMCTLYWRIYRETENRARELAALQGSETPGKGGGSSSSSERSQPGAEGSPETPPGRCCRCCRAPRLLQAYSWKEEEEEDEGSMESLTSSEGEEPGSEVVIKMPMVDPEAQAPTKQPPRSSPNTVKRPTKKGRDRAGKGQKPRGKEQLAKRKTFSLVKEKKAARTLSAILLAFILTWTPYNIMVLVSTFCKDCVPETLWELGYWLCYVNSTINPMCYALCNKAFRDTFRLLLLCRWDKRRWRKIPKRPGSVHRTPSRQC
How it was run: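 Compounds were tested at 15 concentrations in three independent runs. Dye-loaded CHRM1-CHO cells were exposed 5 min at room temperature before stimulation by acetylcholine added at 50nM. Intracellular calcium was read kinetically on FDSS for 3 min.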

[10] = target: Muscarinic acetylcholine receptor M1 (Homo sapiens) (UniProt P11229); test: Cholinergic receptor muscarinic 1 (CHRM1) small molecule agonists, cell-based qHTS assay (AID 1963589); further: nearly all actives have a fitted effect of over 35% in size; further: potency means the concentration at half of the fitted maximal effect
How it was run: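 Calcium flux read-out: kinetic fluorescence at 1 sec intervals after pin-tool compound addition to dye-loaded CHRM1-CHO cells (human M1). Agonist mode; 15 concentrations tested in triplicate independent runs.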

[11] = p53 small molecule agonists, cell-based qHTS assay: qHTS cell viability counter screen (AID 1963581); further: nearly all actives have a fitted effect of over 45% in size
How it was run: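 Cytotoxicity read-out: ATP-based luminescence (CellTiter-Glo, 30 min RT) measured in the same wells as the p53 reporter assay, HCT-116 p53RE-bla cells, 16 h compound exposure at 37 C.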

[12] = p53 small molecule agonists, cell-based qHTS assay (AID 1963582; active means well fitted activation curve with a large enough effect in the signal ratio in the repeat runs, not every such curve was filed as active; the % refers to the signal ratio)
How it was run: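 Fluorescence intensity read-out of a beta-lactamase reporter under a p53 response element. Cells were exposed to DMSO-dissolved compounds for 16 h at 37 C, then developed with FRET substrate for 2 h at RT.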

[13] = target: D(2) dopamine receptor (Homo sapiens) (UniProt P14416); test: Dopamine D2 receptor (DRD2) small molecule agonists, cell-based qHTS assay (AID 1963594); further: nearly all actives have a fitted effect of over 35% in size
Sequence of D(2) dopamine receptor (Homo sapiens) (P14416 whole entry, looked up): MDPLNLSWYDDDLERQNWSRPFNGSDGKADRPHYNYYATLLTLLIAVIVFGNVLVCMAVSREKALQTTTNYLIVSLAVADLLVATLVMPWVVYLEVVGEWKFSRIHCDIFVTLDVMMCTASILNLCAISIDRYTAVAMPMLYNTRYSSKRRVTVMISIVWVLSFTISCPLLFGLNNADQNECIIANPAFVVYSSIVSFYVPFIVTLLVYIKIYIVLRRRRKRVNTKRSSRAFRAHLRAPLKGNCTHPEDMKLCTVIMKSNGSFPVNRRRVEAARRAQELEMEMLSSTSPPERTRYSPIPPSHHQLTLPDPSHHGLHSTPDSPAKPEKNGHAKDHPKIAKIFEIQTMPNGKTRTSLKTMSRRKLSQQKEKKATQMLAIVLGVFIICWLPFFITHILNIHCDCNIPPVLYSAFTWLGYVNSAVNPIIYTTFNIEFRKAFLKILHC
How it was run: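 HEK293 cells stably expressing human DRD2, pre-treated with PDE inhibitor Ro20-1724 (0.1 mM final) and compound 10 min at room temperature, then stimulated with NKH477 (200nM […]) for 30 min. cAMP read by HTRF (665/620 nm).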

[14] = target: D(2) dopamine receptor (Homo sapiens) (UniProt P14416); test: Dopamine D2 receptor (DRD2) small molecule antagonists, cell-based qHTS assay (AID 1963595; active means well fitted inhibition curve with a large enough effect in the signal ratio in the repeat runs, with a control signal flat; the % refers to the signal ratio; further: potency means the concentration at half of the fitted maximal effect)
How it was run: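 HEK293 cells stably expressing DRD2, preincubated with 0.1 mM Ro20-1724 and compounds 10 min, were stimulated with 200 nM NKH477 plus 12 nM quinpirole for 30 min at room temperature; cAMP measured by HTRF (665/620 nm).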

[15] = p53 small molecule agonists, cell-based qHTS assay with rat liver microsomes: qHTS cell viability counter screen (AID 1963580); further: nearly all actives have a fitted effect of over 45% in size; further: potency means the concentration at half of the fitted maximal effect
How it was run: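 Cytotoxicity counter screen: intracellular ATP measured by CellTiter-Glo luminescence in the same wells as the beta-lactamase reporter read, on HCT-116 p53RE-bla cells exposed 16 h at 37 C to compounds with rat liver microsomes and NADPH, each 0.5 mg/mL final.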

[16] = target: 5-hydroxytryptamine receptor 2A (Homo sapiens) (UniProt P28223); test: 5-hydroxytryptamine receptor 2A (HTR2A) small molecule antagonists, cell-based qHTS assay (AID 1963586); further: nearly all actives have a fitted effect of over 45% in size; further: potency means the concentration at half of the fitted maximal effect
How it was run: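 CHO cells stably expressing human HTR2A were plated for 18 h at 37 C, then loaded with calcium dye for 1 h. Compounds were preincubated 5 min at room temperature before DOI (4 nM solution) was added. Kinetic fluorescence was read for 3 min.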

[17] = cAMP Responsive Elements (CRE) small molecule agonists, cell-based qHTS assay (AID 1963590); further: potency means the concentration at half of the fitted maximal effect
How it was run: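 Beta-lactamase reporter readout: LiveBLAzer B/G FRET substrate, 2 h at room temperature, added after 3 h compound treatment of CRE-bla HEK 293T cells at 37 C/5% CO2.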

[18] = cAMP Responsive Elements (CRE) small molecule antagonists, cell-based qHTS assay (AID 1963591; active means well fitted inhibition curve with a large enough effect in the signal ratio in the repeat runs, not every such curve was filed as active; the % refers to the signal ratio)
How it was run: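 HEK293T CRE-bla; 18 h preincubation; compound pin-transfer; NKH477 0.25 uM final, 3 h, 37 C; LiveBLAzer FRET substrate 2 h RT.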

[19] = target: Beta-2 adrenergic receptor (Homo sapiens) (UniProt P07550); test: Adrenergic beta2 receptor (ADRB2) small molecule antagonists, cell-based qHTS assay (AID 1963592); further: series mostly up to about 92 µM; nearly all actives have a fitted effect of over 50% in size
Sequence of Beta-2 adrenergic receptor (Homo sapiens) (P07550 whole entry, looked up): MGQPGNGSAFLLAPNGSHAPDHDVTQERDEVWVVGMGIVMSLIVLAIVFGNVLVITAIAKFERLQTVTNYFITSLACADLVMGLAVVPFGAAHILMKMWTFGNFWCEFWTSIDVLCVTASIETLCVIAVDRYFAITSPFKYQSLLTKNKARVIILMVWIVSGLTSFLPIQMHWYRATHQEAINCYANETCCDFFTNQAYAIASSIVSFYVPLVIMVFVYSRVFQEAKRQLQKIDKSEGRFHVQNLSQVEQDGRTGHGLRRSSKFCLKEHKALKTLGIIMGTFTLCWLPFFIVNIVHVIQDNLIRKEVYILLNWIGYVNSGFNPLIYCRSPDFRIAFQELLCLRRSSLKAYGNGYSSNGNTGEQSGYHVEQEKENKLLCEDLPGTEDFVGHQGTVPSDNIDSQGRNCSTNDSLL
How it was run: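 Assay format: CHO-ADRB2 cells, 18-20hr seeding at 37C/5% CO2, then compound plus 1nM isoproterenol agonist mix for 0.5hr RT. Homogeneous time-resolved fluorescence cAMP detection after 1hr, expressed as 665/615 nm ratio.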

[20] = target: Beta-2 adrenergic receptor (Homo sapiens) (UniProt P07550); test: Adrenergic beta2 receptor (ADRB2) small molecule agonists, cell-based qHTS assay (AID 1963593);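 further: CHO cells stably overexpressing human ADRB2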
How it was run: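 CHO cells stably over-expressing ADRB2 were plated overnight at 37C, then dosed with compounds plus a stimulation mix containing 100uM IBMX and 25uM Ro-20-1724 for 0.5hr at room temperature. cAMP was measured by HTRF competition, 1hr.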
On the % scale 0 is the no-effect control and ±100 the full control effect.

CN1CCCC(CC2c3ccccc3Sc3ccccc32)C1 (centres undefined)
inactive: Potency [1] | Potency [2] | Potency [3] | Potency [4] | Potency [5] | Potency [6] | Potency [7] | Potency [8] | Potency [10]
active: Potency [9] 0.0015 µM

CC(O)(c1ccc(Cl)cc1)c1ccc(Cl)cc1
active: Potency [7] 45.8 µM | Potency [8] 49 µM
inactive: Potency [1] | Potency [2] | Potency [3] | Potency [4] | Potency [5] | Potency [6] | Potency [11] | Potency [12] | Potency [9] | Potency [10] | Potency [13] | Potency [14]

O=C1OC(=O)c2cc(-c3ccc4c(c3)C(=O)OC4=O)ccc21
active: Potency [1] 48.6 µM
inactive: Potency [2] | Potency [3] | Potency [4] | Potency [5] | Potency [6] | Potency [15] | Potency [11] | Potency [12] | Potency [16] | Potency [8] | Potency [10] | Potency [17] | Potency [18] | Potency [19] | Potency [20] | Potency [13] | Potency [14]

CCCCCCCC/C=C\CCCCCCCC(=O)N(C)CC(=O)O
inactive: Potency [2] | Potency [3] | Potency [4] | Potency [5] | Potency [6] | Potency [7] | Potency [12] | Potency [16] | Potency [9] | Potency [10] | Potency [19] | Potency [20] | Potency [13] | Potency [14]
active: Potency [1] 54.5 µM

Cc1nc(Nc2ncc(C(=O)Nc3c(C)cccc3Cl)s2)cc(N2CCN(CCO)CC2)n1
active: Potency [17] 0.841 µM
inactive: Potency [1] | Potency [2] | Potency [3] | Potency [4] | Potency [5] | Potency [6] | Potency [15] | Potency [12] | Potency [16] | Potency [8] | Potency [9] | Potency [18] | Potency [19] | Potency [14]

CCCCC(CC)CN1CN(CC(CC)CCCC)CC(C)(N)C1 (centres undefined)
inactive: Potency [1] | Potency [2] | Potency [3] | Potency [4] | Potency [5] | Potency [6] | Potency [15] | Potency [11] | Potency [12] | Potency [9] | Potency [10] | Potency [18] | Potency [19] | Potency [13] | Potency [14]

CCN(Cc1cccc(S(=O)(=O)O)c1)c1ccc(C(=C2C=CC(=[N+](CC)Cc3cccc(S(=O)(=O)O)c3)C=C2)c2ccccc2S(=O)(=O)[O-])cc1
inactive: Potency [1] | Potency [2] | Potency [3] | Potency [4] | Potency [5] | Potency [6] | Potency [16] | Potency [8] | Potency [9] | Potency [10] | Potency [17] | Potency [18]
active: Potency [15] 20.5 µM

c1ccc(-c2ccc(C(c3ccccc3)n3ccnc3)cc2)cc1 (centres undefined)
inactive: Potency [2] | Potency [3] | Potency [4] | Potency [5] | Potency [6] | Potency [7] | Potency [11] | Potency [8] | Potency [10] | Potency [17] | Potency [19] | Potency [20] | Potency [13] | Potency [14]
active: Potency [1] 29.8 µM

COc1ccc(-c2ccc3cc(C(=O)O)ccc3c2)cc1C12CC3CC(CC(C3)C1)C2
inactive: Potency [1] | Potency [2] | Potency [3] | Potency [4] | Potency [5] | Potency [6] | Potency [7] | Potency [11] | Potency [12] | Potency [16] | Potency [8] | Potency [9] | Potency [17] | Potency [18] | Potency [19] | Potency [13] | Potency [14]

O=C=NC1CCC(CC2CCC(N=C=O)CC2)CC1 (centres undefined)
active: Potency [16] 2.98 µM | Potency [8] 1.95 µM | Potency [9] 4.21 µM
inactive: Potency [1] | Potency [2] | Potency [3] | Potency [4] | Potency [5] | Potency [7] | Potency [15] | Potency [11] | Potency [12] | Potency [10] | Potency [17] | Potency [18] | Potency [19] | Potency [20] | Potency [13]

CO[Si](OC)(c1ccccc1)c1ccccc1
inactive: Potency [1] | Potency [2] | Potency [3] | Potency [4] | Potency [5] | Potency [6] | Potency [7] | Potency [11] | Potency [12] | Potency [16] | Potency [8] | Potency [9] | Potency [17] | Potency [18] | Potency [19] | Potency [13] | Potency [14]

CC(Cc1ccc(O)c(O)c1)C(C)Cc1ccc(O)c(O)c1 (centres undefined)
inactive: Potency [2] | Potency [3] | Potency [4] | Potency [5] | Potency [6] | Potency [7] | Potency [11] | Potency [10] | Potency [13] | Potency [14]
active: Potency [1] 68.6 µM

O=S(=O)(c1ccc(OCc2ccccc2)cc1)c1ccccc1O
active: Potency [16] 0.594 µM | Potency [14] 61.1 µM
inactive: Potency [1] | Potency [2] | Potency [3] | Potency [4] | Potency [5] | Potency [6] | Potency [11] | Potency [10] | Potency [18]

Cc1cc2nc3c(=O)[nH]c(=O)nc-3n(C[C@H](O)[C@H](O)[C@H](O)CO)c2cc1C
active: Potency [2] 17.2 µM and 11.4 µM and 8.27 µM | Potency [3] 24.3 µM and 22.8 µM | Potency [4] 38.5 µM and 32.2 µM and 9.28 µM | Potency [10] 24.3 µM and 20.3 µM and 11.7 µM
inactive: Potency [1] | activation [5] -6.49% [at 13.5 µM] | activation [6] -5.55% [at 13.6 µM] | Potency [7] | Potency [11] | Potency [12] | Potency [16] | Potency [9] | activity change, negative = inhibition [19] -10.6% [at 19 µM] | activation [20] 1.44% [at 19 µM]

CC(O)C#CC(C)O (centres undefined)
inactive: Potency [2] | Potency [3] | Potency [4] | Potency [5] | Potency [6] | Potency [15] | Potency [11] | Potency [16] | Potency [8] | Potency [9] | Potency [10] | Potency [17] | Potency [18] | Potency [19] | Potency [14]
active: Potency [1] 21.5 µM
